ChEMBL document CHEMBL1961873, “Compounds: GSK PKIS; Assays: Nanosyn kinase panel” (2012)

Tests used:
[1] = molecular target: T1, Serine/threonine-protein kinase Nek9 (Homo sapiens) (UniProt Q8TD19); details: at 1 µM;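 note: each value is a mean percent inhibition of NEK9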
T1 sequence (whole entry): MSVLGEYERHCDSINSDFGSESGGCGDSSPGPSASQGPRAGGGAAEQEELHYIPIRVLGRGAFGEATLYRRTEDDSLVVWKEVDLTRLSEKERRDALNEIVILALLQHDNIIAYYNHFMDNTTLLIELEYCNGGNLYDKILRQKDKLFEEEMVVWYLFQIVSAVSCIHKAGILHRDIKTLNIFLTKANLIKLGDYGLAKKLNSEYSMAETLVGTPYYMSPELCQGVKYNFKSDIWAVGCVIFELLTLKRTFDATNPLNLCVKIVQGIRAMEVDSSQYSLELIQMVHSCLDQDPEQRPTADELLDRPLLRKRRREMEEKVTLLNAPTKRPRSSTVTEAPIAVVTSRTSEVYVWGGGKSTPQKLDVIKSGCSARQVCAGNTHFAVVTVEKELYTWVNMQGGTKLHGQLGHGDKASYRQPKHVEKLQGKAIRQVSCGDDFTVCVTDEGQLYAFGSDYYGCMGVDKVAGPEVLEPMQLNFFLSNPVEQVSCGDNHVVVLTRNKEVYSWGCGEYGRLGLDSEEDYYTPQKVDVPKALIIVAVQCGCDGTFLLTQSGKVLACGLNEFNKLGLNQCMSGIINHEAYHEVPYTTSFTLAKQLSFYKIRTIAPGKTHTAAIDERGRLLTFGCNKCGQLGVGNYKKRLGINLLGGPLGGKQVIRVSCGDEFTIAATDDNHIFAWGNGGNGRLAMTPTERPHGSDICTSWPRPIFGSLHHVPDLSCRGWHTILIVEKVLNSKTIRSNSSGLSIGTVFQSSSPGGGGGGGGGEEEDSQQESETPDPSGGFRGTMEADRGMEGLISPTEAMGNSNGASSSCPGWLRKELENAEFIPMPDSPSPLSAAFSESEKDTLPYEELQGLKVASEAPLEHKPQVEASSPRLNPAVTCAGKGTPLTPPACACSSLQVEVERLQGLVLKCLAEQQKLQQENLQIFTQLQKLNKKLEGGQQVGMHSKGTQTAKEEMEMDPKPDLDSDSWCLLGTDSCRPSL

[2] = molecular target: Serine/threonine-protein kinase PLK1 (Homo sapiens) (UniProt P53350); details: at 0.1 µM
[3] = molecular target: Serine/threonine-protein kinase PLK1 (Homo sapiens) (UniProt P53350); details: at 1 µM
[4] = molecular target: T2, Dual specificity protein kinase TTK (Homo sapiens) (UniProt P33981); details: at 0.1 µM
T2 sequence (whole entry): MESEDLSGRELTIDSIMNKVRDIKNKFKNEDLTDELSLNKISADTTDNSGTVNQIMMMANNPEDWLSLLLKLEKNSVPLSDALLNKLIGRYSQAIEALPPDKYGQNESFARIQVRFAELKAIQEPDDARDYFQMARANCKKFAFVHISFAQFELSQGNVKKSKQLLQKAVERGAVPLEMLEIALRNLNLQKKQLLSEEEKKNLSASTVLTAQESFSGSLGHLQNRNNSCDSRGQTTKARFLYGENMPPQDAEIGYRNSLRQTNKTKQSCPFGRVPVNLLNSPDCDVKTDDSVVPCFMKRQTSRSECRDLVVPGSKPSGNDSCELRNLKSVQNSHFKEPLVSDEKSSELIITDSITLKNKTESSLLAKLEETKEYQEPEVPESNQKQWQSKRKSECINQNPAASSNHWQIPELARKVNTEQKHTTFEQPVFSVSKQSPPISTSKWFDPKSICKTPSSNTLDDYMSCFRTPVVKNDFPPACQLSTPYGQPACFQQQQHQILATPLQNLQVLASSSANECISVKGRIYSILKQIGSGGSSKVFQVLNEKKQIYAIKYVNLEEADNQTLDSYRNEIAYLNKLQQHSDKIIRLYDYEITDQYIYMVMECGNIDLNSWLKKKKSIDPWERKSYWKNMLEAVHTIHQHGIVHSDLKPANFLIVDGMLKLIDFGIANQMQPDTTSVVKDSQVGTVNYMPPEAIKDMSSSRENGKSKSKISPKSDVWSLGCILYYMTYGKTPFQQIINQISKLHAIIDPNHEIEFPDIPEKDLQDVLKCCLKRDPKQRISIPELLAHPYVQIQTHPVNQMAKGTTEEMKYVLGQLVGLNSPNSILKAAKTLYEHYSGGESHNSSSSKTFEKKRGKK

[5] = system: T3, Receptor-type tyrosine-protein kinase FLT3 (Homo sapiens), P36888 [D835Y]; details: at 1 µM
T3 sequence (whole entry): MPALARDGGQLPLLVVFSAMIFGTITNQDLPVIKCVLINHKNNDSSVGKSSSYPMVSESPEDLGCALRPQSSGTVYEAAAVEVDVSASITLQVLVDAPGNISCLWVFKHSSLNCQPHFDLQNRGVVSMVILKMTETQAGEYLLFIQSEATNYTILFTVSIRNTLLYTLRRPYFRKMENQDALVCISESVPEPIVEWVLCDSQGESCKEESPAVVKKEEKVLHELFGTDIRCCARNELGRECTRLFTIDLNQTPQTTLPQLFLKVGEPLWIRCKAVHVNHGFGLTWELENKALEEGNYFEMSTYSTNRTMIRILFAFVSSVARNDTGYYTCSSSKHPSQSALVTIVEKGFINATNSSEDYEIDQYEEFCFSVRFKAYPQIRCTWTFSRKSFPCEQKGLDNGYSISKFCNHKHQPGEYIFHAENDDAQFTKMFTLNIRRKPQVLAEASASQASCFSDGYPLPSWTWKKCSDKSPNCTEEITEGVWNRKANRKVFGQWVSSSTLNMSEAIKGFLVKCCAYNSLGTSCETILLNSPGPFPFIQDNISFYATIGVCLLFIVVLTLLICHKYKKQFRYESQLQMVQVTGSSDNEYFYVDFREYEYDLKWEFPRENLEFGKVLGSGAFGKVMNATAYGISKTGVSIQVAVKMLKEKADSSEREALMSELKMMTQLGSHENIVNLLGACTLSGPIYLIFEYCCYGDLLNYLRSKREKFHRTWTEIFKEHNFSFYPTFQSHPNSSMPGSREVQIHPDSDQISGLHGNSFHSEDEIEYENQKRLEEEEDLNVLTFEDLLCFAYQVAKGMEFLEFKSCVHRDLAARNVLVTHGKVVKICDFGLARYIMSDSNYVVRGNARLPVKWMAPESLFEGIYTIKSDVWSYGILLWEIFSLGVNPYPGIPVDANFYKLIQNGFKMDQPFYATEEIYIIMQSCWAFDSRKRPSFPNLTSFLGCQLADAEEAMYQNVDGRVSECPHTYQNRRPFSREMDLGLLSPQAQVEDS

[6] = molecular target: Vascular endothelial growth factor receptor 3 (Homo sapiens) (UniProt P35916); details: at 0.1 µM
[7] = molecular target: Vascular endothelial growth factor receptor 3 (Homo sapiens) (UniProt P35916); details: at 1 µM
[8] = molecular target: Macrophage colony-stimulating factor 1 receptor (Homo sapiens) (UniProt P07333); details: at 0.1 µM
[9] = molecular target: Macrophage colony-stimulating factor 1 receptor (Homo sapiens) (UniProt P07333); details: at 1 µM
[10] = molecular target: Tyrosine-protein kinase Fyn (Homo sapiens) (UniProt P06241); details: at 0.1 µM
[11] = molecular target: Tyrosine-protein kinase Fyn (Homo sapiens) (UniProt P06241); details: at 1 µM
[12] = molecular target: Tyrosine-protein kinase HCK (Homo sapiens) (UniProt P08631); details: at 0.1 µM
[13] = molecular target: Tyrosine-protein kinase HCK (Homo sapiens) (UniProt P08631); details: at 1 µM
[14] = molecular target: Insulin-like growth factor 1 receptor (Homo sapiens) (UniProt P08069); details: at 0.1 µM
[15] = molecular target: Insulin-like growth factor 1 receptor (Homo sapiens) (UniProt P08069); details: at 1 µM
[16] = molecular target: Insulin receptor (Homo sapiens) (UniProt P06213); details: at 0.1 µM
[17] = molecular target: Insulin receptor (Homo sapiens) (UniProt P06213); details: at 1 µM
[18] = molecular target: Insulin receptor-related protein (Homo sapiens) (UniProt P14616); details: at 0.1 µM
[19] = molecular target: Insulin receptor-related protein (Homo sapiens) (UniProt P14616); details: at 1 µM
[20] = molecular target: T4, Tyrosine-protein kinase ITK/TSK (Homo sapiens) (UniProt Q08881); details: at 0.1 µM;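 note: mean percent inhibition of ITK from the GSK PKIS screen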
T4 sequence (whole entry): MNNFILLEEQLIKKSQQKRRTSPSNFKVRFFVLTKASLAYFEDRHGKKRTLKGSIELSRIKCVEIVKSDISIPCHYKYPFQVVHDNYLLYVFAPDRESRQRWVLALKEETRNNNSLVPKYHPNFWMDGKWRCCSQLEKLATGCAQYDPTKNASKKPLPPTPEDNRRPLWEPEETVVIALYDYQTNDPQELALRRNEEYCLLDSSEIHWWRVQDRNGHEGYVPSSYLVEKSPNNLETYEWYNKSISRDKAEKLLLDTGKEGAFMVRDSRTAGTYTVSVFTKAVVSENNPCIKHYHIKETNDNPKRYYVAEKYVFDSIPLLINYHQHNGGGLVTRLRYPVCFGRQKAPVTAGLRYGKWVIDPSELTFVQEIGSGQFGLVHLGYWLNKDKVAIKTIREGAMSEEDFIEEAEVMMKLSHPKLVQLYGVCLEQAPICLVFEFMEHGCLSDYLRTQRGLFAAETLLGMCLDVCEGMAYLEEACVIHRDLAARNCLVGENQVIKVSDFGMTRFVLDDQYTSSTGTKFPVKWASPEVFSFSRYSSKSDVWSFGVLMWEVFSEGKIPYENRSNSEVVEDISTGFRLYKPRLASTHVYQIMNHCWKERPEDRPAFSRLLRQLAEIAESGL

Sequence of Vascular endothelial growth factor receptor 3 (Homo sapiens) (P35916 whole entry): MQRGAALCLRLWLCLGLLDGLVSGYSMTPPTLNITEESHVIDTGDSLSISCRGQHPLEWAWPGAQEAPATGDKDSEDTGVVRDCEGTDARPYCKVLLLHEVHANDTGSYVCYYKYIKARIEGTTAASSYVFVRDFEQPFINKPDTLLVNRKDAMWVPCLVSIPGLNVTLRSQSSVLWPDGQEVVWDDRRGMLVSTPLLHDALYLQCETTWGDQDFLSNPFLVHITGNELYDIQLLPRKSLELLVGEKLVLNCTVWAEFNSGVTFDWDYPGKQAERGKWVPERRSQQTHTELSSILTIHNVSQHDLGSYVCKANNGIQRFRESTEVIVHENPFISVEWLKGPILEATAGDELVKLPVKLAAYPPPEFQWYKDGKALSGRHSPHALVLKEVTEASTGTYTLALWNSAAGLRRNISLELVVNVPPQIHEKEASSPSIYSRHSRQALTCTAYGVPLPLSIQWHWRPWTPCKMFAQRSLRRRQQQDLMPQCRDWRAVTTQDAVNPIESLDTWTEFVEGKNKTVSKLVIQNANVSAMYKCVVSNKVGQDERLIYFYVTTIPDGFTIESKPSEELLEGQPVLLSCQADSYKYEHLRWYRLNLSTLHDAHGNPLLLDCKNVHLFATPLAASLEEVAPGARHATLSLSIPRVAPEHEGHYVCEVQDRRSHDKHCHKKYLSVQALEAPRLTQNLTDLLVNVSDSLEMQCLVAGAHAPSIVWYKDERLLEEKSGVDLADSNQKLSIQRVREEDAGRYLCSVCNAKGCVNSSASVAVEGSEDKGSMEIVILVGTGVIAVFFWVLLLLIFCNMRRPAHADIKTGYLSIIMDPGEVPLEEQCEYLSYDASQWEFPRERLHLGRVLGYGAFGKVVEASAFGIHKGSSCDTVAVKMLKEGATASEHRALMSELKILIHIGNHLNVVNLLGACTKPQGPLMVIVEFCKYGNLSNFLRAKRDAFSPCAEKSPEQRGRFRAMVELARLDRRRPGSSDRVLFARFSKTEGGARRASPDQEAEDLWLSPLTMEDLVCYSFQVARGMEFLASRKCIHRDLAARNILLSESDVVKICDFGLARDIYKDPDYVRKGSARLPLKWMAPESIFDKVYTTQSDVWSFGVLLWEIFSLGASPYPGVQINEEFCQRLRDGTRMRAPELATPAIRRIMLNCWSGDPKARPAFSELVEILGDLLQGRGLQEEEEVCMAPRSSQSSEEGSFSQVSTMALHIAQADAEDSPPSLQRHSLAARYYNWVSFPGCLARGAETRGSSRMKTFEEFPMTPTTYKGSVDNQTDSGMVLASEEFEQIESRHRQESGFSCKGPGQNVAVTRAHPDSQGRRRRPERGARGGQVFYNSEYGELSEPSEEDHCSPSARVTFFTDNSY
Sequence of Insulin receptor (Homo sapiens) (P06213 28-758 limits assumed): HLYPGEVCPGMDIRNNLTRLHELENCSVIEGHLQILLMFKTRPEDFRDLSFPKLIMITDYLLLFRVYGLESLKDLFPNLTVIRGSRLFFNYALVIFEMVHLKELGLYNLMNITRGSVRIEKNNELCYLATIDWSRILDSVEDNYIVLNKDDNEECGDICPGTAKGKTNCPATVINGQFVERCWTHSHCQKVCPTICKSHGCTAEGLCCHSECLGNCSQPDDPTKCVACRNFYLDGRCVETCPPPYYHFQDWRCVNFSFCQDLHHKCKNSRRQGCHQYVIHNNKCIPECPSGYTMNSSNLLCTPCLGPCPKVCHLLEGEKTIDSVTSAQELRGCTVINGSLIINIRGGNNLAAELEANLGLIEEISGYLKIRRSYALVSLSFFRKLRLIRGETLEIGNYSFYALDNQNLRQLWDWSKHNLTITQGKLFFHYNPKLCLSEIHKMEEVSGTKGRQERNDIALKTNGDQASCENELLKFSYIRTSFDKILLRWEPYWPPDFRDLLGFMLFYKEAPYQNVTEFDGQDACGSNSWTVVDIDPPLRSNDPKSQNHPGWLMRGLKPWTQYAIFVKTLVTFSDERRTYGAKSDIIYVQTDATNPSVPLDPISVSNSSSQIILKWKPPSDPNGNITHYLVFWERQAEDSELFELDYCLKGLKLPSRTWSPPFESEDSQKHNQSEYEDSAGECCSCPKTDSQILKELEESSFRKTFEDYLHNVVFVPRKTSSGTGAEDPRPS
Sequence of Insulin receptor (Homo sapiens) (P06213 763-1382 limits assumed): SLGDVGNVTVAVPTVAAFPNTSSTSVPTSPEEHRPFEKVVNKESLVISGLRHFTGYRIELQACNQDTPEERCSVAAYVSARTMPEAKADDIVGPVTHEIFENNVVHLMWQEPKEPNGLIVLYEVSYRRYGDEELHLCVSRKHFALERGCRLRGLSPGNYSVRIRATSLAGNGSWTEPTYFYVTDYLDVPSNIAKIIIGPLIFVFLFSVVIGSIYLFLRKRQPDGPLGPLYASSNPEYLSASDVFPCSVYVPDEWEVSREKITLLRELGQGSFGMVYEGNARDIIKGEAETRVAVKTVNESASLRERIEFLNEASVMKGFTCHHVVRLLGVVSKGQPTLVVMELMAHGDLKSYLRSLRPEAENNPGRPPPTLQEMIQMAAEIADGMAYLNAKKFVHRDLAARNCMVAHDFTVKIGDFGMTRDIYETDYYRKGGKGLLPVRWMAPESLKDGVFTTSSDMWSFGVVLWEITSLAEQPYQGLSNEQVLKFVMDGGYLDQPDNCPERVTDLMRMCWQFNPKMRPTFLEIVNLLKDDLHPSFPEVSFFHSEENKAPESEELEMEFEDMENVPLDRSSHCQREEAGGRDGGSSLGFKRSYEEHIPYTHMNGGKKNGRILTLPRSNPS
Sequence of Insulin-like growth factor 1 receptor (Homo sapiens) (P08069 31-736 limits assumed): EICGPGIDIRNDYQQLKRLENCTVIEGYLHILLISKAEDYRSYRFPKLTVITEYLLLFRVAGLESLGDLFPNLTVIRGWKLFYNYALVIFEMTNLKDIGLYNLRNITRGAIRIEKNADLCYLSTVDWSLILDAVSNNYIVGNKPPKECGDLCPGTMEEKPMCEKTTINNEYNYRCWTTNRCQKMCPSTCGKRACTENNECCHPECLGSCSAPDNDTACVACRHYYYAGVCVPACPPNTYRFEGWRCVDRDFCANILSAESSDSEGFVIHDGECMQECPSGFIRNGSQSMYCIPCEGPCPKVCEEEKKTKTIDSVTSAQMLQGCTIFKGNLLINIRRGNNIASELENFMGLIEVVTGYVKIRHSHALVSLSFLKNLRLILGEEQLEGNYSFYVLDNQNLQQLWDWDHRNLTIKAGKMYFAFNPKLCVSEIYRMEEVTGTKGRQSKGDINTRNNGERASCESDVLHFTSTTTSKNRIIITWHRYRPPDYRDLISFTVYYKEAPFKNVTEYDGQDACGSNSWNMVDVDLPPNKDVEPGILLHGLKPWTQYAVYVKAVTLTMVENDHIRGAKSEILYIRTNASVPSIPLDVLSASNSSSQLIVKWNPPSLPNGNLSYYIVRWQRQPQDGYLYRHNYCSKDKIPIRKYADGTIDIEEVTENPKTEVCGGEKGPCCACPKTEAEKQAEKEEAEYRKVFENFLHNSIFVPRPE
Sequence of Insulin-like growth factor 1 receptor (Homo sapiens) (P08069 741-1367 limits assumed): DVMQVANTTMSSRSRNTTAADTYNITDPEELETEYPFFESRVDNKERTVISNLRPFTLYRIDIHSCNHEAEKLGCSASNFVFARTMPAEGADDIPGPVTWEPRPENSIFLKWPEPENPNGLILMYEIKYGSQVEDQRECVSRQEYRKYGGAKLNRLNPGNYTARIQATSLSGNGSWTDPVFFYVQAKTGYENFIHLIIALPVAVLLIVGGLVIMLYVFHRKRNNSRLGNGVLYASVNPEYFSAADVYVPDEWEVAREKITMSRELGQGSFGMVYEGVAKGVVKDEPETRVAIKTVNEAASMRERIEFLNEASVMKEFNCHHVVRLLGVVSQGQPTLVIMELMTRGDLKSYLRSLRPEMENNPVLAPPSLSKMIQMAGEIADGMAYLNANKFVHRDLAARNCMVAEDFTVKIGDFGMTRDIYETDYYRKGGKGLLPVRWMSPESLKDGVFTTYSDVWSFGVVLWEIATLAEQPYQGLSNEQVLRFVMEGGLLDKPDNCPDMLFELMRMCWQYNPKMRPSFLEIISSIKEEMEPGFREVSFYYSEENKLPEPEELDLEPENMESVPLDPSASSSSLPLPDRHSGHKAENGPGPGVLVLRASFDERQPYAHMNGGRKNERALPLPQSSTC
Sequence of Tyrosine-protein kinase Fyn (Homo sapiens) (P06241 2-537 limits assumed): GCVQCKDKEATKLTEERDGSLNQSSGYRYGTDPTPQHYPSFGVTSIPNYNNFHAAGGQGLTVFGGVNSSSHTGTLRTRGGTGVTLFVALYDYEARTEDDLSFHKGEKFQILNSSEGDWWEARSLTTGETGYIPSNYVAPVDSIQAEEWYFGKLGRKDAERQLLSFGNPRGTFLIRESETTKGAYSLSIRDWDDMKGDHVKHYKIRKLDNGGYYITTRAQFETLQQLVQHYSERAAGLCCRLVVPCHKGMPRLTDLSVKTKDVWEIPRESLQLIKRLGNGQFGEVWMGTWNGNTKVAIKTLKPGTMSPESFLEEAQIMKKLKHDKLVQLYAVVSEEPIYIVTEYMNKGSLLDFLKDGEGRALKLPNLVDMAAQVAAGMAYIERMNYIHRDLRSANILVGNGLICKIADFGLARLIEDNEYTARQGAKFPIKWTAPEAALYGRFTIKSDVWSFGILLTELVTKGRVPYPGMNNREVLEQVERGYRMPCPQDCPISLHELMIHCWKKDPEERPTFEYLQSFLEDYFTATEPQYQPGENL

| Structure (SMILES) | inhibition [1] [%] | inhibition [2] [%] | inhibition [3] [%] | inhibition [4] [%] | inhibition [5] [%] | inhibition [6] [%] | inhibition [7] [%] | inhibition [8] [%] | inhibition [9] [%] | inhibition [10] [%] | inhibition [11] [%] | inhibition [12] [%] | inhibition [13] [%] | inhibition [14] [%] | inhibition [15] [%] | inhibition [16] [%] | inhibition [17] [%] | inhibition [18] [%] | inhibition [19] [%] | inhibition [20] [%] |
| --- | --- | --- | --- | --- | --- | --- | --- | --- | --- | --- | --- | --- | --- | --- | --- | --- | --- | --- | --- | --- |
| Cc1cc(O)cc(C)c1/C=C/c1cncc(C(N)=O)c1 | 0.49 | 2.01 | 1.27 | 4.3 | 2.14 | 1.77 | 0.45 | 5.27 | 31.3 | 5.86 | 36.2 | 15.2 | 65.3 | 5.33 | 2.8 | 3.56 | 2.45 | 1.49 | 1.71 | 1.53 |
| Fc1cccc(COc2ccc(Nc3ncncc3C#Cc3ccccc3)cc2Cl)c1 | 8.71 | 3.37 | 3.17 | 7.47 | -0.95 | 4.04 | 0.69 | 3.32 | 4.86 | 1.15 | 2.9 | 5.09 | 7.44 | 3.73 | 3.91 | 2.77 | 4.63 | 0.84 | 3.29 | 1.58 |
| c1cnn2ncc(-c3ccnc(NCCCN4CCOCC4)n3)c2c1 | 9.51 | 4.18 | 3.55 | 9.47 | 1.99 | 0.01 | 0.07 | -0.33 | 5.17 | 2.47 | 3.59 | 8.43 | 6.17 | 3.62 | 1.61 | 4.01 | 4.01 | 2.15 | 0.25 | 1.02 |
| O=C(O[C@H]1CN[C@H](C#Cc2cc3ncnc(Nc4ccc(OCc5cccc(F)c5)c(Cl)c4)c3s2)C1)N1CCOCC1 | 13.5 | 3.78 | 4.55 | 12.4 | -1.26 | 6.24 | 3.14 | 1.07 | 1.72 | 3.75 | 6.59 | 3.37 | 6.71 | 6.13 | 14.8 | 7.72 | 5.91 | 3.84 | 3.3 | 0.99 |
| N#Cc1cccc(Nc2ncc(-c3ccccc3)o2)c1 | 4.83 | 2.12 | 1.8 | 6.6 | 9.89 | -0.11 | 3.1 | 3.05 | 14.6 | 1.43 | 10.8 | 0.69 | 7.33 | 0.34 | 0.27 | 1.81 | 4.42 | 0.61 | -0.06 | 1.16 |
| CS(=O)(=O)CCNCc1ccc(-c2ccc3ncnc(Nc4ccc(OCc5ccccc5)cc4)c3c2)o1 | 15.5 | 3.64 | 3.52 | 5.7 | -0.67 | -0.25 | 4.64 | 1.81 | 6.19 | 1.87 | 14.9 | 7.13 | 14.3 | 1.22 | 2.03 | -0.92 | 2.86 | 1.91 | 2.07 | 0.71 |
| NS(=O)(=O)c1cccc(N/C=C2\C(=O)Nc3ccccc32)c1 | 4.34 | 3.78 | 4.79 | 9.01 | 25.9 | 1.98 | 14.8 | 5.41 | 25.1 | 2.53 | 4.25 | 6.87 | 17.6 | 2.44 | 5.81 | 5.3 | 11.9 | 2.22 | 2.55 | 1.13 |
